The nature of test [1]: NCI Yeast Anticancer Drug Screen. Data for the rad50 strain (AID 155).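 Note: 0% = growth of vehicle-only cultures of the same strain.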 Conditions: S. cerevisiae rad50 strain growth inhibition, active compounds read high. A digest of the protocol: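 Growth of the mutant yeast was measured after compound exposure and referenced to vehicle-treated cultures.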
The nature of test [2]: NCI Yeast Anticancer Drug Screen. Data for the mec2-1 strain (AID 157). As to conditions: S. cerevisiae mec2-1 strain, active compounds read high. A digest of the protocol:
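Vehicle-treated cultures served as reference for growth inhibition of compound-exposed mec2-1 yeast.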

Test [3] can be described thus: NCI Yeast Anticancer Drug Screen. Data for the sgs1 mgt1 strain (AID 161).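 Note: 0% = growth of cultures given vehicle only.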 As to conditions: S. cerevisiae sgs1 mgt1 strain, active compounds read high. A digest of the protocol: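 Genetically altered yeast, compound exposure, growth inhibition relative to vehicle.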
Test [4] can be described thus: NCI Yeast Anticancer Drug Screen. Data for the cln2 rad14 strain (AID 165).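 Note: 0% = growth equal to vehicle treated cultures.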 As to conditions: S. cerevisiae cln2 rad14 strain, active compounds read high. A digest of the protocol: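 Each compound was tested on cln2 rad14 yeast. Inhibition of growth was calculated against vehicle-exposed controls.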
Test [5] can be described thus: NCI Yeast Anticancer Drug Screen. Data for the bub3 strain (AID 167). As to conditions: S. cerevisiae bub3 mutant strain, active compounds read high. The method, boiled down: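 Whole-cell yeast assay. The mutant strain was incubated with compounds, and growth inhibition was determined by comparison with vehicle-treated cells.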
The nature of test [6]: NCI Yeast Anticancer Drug Screen. Data for the mlh1 rad18 strain (AID 175). As to conditions: S. cerevisiae mlh1 rad18 strain growth inhibition, active compounds read high. The method, boiled down: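 Vehicle-treated cultures served as the reference for growth inhibition in a yeast strain carrying DNA damage repair alterations exposed to each compound.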
The mark [7] stands for this setting: at 5.0 µM (retest, dose inferred, filed as 0.5).
Where [8] appears, read: at 50.0 µM (retest, dose inferred, filed as 5.0).

Experimental findings from PubChem BioAssay (NCI) are described below.

Structures are written as SMILES. About 79,000 compounds went through this panel and 15% of them were active in at least one assay; those are over-represented in the sample as a whole. Values without a mark were called inactive. Activity calls are given as the source filed them. Cut-off read from the data, not from the text of the source: active = growth inhibition above about 70%; inactive = the rest.

Take `O=C1/C(=C/c2ccccc2)CCC/C1=C\c1ccc(O)c(CN2CCCCC2)c1`: the growth inhibition in test [1] (setting [7]) is 25%; in test [1] (setting [8]) it was 42%; in test [1] (at 50.0 µM) it was -4.05%; in test [2] (setting [7]), 16%; in test [2] (setting [8]), 27%; in test [2] (at 50.0 µM) it was 1.95%. For the same compound, the growth inhibition is 26% in test [3] (setting [7]); 47% in test [3] (setting [8]); 88.8% (active) in test [3] (at 50.0 µM); 18% in test [4] (setting [7]); 12% in test [4] (setting [8]); 74.9% (active) in test [4] (at 50.0 µM). Besides, the growth inhibition was 21% in test [5] (setting [7]); 32% in test [5] (setting [8]); 82.2% (active) in test [5] (at 50.0 µM); 25% in test [6] (setting [7]); 44% in test [6] (setting [8]); 90.8% (active) in test [6] (at 50.0 µM).

For `CCC(Sc1ccccc1[N+](=O)[O-])[N+](=O)[O-]` (stereo not given), the growth inhibition was 1% in test [1] (setting [7]); 0% in test [1] (setting [8]); 88.7% (active) in test [1] (at 50.0 µM); 0% in test [2] (setting [7]); -4% in test [2] (setting [8]); 90.8% (active) in test [2] (at 50.0 µM). The growth inhibition in test [3] (setting [7]) was 3%; in test [3] (setting [8]), -1%; in test [3] (at 50.0 µM), 49.1%; in test [4] (setting [7]), -2%; in test [4] (setting [8]) it was -6%; in test [4] (at 50.0 µM), 43.7%. The growth inhibition was 0% in test [5] (setting [7]); -11% in test [5] (setting [8]); 97.1% (active) in test [5] (at 50.0 µM); -1% in test [6] (setting [7]); 1% in test [6] (setting [8]); 55.1% in test [6] (at 50.0 µM).

In the case of `CCCC(O)CNCc1ccc(N(C)C)cc1` (stereo not given), the growth inhibition in test [1] (setting [7]) is -2%; in test [1] (setting [8]), 7%; in test [1] (at 50.0 µM) it was 30.1%; in test [2] (setting [7]), -3%; in test [2] (setting [8]) it was 6%; in test [2] (at 50.0 µM) it was -4.1%. The growth inhibition in test [3] (setting [7]) is -3%; in test [3] (setting [8]), -29%; in test [3] (at 50.0 µM), 75.6% (active); in test [4] (setting [7]), 6%; in test [4] (setting [8]), 3%; in test [4] (at 50.0 µM), 63.9%. In addition, the growth inhibition in test [5] (setting [7]) was -1%; in test [5] (setting [8]), 5%; in test [5] (at 50.0 µM) it was 46.7%; in test [6] (setting [7]), -17%; in test [6] (setting [8]), 16%; in test [6] (at 50.0 µM) it was 41.8%.

In the case of `CCCCNc1ccc(-c2c(N)nc(N)nc2CC)cc1[N+](=O)[O-]`, the growth inhibition is -7% in test [1] (setting [7]); 0% in test [1] (setting [8]); 62.4% in test [1] (at 50.0 µM); -16% in test [2] (setting [7]); 2% in test [2] (setting [8]); 17.6% in test [2] (at 50.0 µM). Moreover, the growth inhibition was -9% in test [3] (setting [7]); 15% in test [3] (setting [8]); 57% in test [3] (at 50.0 µM); -34% in test [4] (setting [7]); 8% in test [4] (setting [8]); 27.1% in test [4] (at 50.0 µM). For the same compound, the growth inhibition was -4% in test [5] (setting [7]); -1% in test [5] (setting [8]); -0.35% in test [5] (at 50.0 µM); -9% in test [6] (setting [7]); -16% in test [6] (setting [8]); 62.8% in test [6] (at 50.0 µM).

For the compound `CCc1cccc(CC)c1NC(=O)CS`, the growth inhibition in test [1] (setting [7]) is -151%; in test [1] (setting [8]) it was 93% (active); in test [1] (at 50.0 µM), 98% (active); in test [2] (setting [7]) it was -51%; in test [2] (setting [8]), 94% (active); in test [2] (at 50.0 µM), 97.7% (active). Also, the growth inhibition in test [3] (setting [7]) is -64%; in test [3] (setting [8]) it was 90% (active); in test [3] (at 50.0 µM), 61.7%; in test [4] (setting [7]), -72%; in test [4] (setting [8]), 90% (active); in test [4] (at 50.0 µM) it was 95.8% (active). In addition, the growth inhibition in test [5] (setting [7]) is -85%; in test [5] (setting [8]), 92% (active); in test [5] (at 50.0 µM), 97.8% (active); in test [6] (setting [7]), -132%; in test [6] (setting [8]), 93% (active); in test [6] (at 50.0 µM), 98% (active).

`O=C1C(c2ccccc2)CS(=O)(=O)CC1c1ccccc1` (stereo not given): the growth inhibition is -10% in test [1] (setting [7]); 0% in test [1] (setting [8]); 14% in test [1] (at 50.0 µM); -8% in test [2] (setting [7]); 7% in test [2] (setting [8]); 2.85% in test [2] (at 50.0 µM). The growth inhibition in test [3] (setting [7]) was 5%; in test [3] (setting [8]) it was 7%; in test [3] (at 50.0 µM), 57.1%; in test [4] (setting [7]), 3%; in test [4] (setting [8]), -4%; in test [4] (at 50.0 µM), 7%. Also, the growth inhibition in test [5] (setting [7]) was -3%; in test [5] (setting [8]), -12%; in test [5] (at 50.0 µM) it was -7.65%; in test [6] (setting [7]) it was 13%; in test [6] (setting [8]), 9%; in test [6] (at 50.0 µM) it was 12.6%.

As to `COc1ncc(Br)cc1C(=O)NCCc1ccc(S(=O)(=O)NC(=O)NC2CCCCC2)cc1`, the growth inhibition is 4% in test [1] (setting [7]); 96% (active) in test [1] (setting [8]); 92.8% (active) in test [1] (at 50.0 µM); 5% in test [2] (setting [7]); 94% (active) in test [2] (setting [8]); 95.5% (active) in test [2] (at 50.0 µM). Further, the growth inhibition is -1% in test [3] (setting [7]); 94% (active) in test [3] (setting [8]); 95.3% (active) in test [3] (at 50.0 µM); 5% in test [4] (setting [7]); 96% (active) in test [4] (setting [8]); 96.2% (active) in test [4] (at 50.0 µM). The growth inhibition in test [5] (setting [7]) was 18%; in test [5] (setting [8]) it was 97% (active); in test [5] (at 50.0 µM) it was 94.2% (active); in test [6] (setting [7]), 11%; in test [6] (setting [8]), 94% (active); in test [6] (at 50.0 µM), 94.9% (active).

Consider `CC1=NOC(=O)/C1=C/C=C/c1ccccc1`, for which the growth inhibition was -7% in test [1] (setting [7]); 47% in test [1] (setting [8]); 87.1% (active) in test [1] (at 50.0 µM); 3% in test [2] (setting [7]); 79% (active) in test [2] (setting [8]); 86.3% (active) in test [2] (at 50.0 µM). Moreover, the growth inhibition in test [3] (setting [7]) was 9%; in test [3] (setting [8]), 89% (active); in test [3] (at 50.0 µM), 90.3% (active); in test [4] (setting [7]), 22%; in test [4] (setting [8]), 28%; in test [4] (at 50.0 µM), 40.1%. In addition, the growth inhibition in test [5] (setting [7]) is -23%; in test [5] (setting [8]), 66%; in test [5] (at 50.0 µM) it was 60.8%; in test [6] (setting [7]), 2%; in test [6] (setting [8]), 80% (active); in test [6] (at 50.0 µM), 79.2% (active).

Turning to `O=C(N/C(=C\c1ccc(Cl)cc1)c1nc2ccccc2[nH]1)c1ccccc1`, the growth inhibition is 0% in test [1] (setting [7]); 96% (active) in test [1] (setting [8]); 97.3% (active) in test [1] (at 50.0 µM); -1% in test [2] (setting [7]); 98% (active) in test [2] (setting [8]); 97.5% (active) in test [2] (at 50.0 µM). Besides, the growth inhibition is 10% in test [3] (setting [7]); 98% (active) in test [3] (setting [8]); 96.8% (active) in test [3] (at 50.0 µM); -1% in test [4] (setting [7]); 97% (active) in test [4] (setting [8]); 96.5% (active) in test [4] (at 50.0 µM). Moreover, the growth inhibition in test [5] (setting [7]) is 13%; in test [5] (setting [8]), 97% (active); in test [5] (at 50.0 µM), 98.1% (active); in test [6] (setting [7]), 2%; in test [6] (setting [8]), 97% (active); in test [6] (at 50.0 µM) it was 96.7% (active).

For `ClCc1c(-c2ccccc2)oc(-c2ccccc2)c1CCl`, the growth inhibition is 0% in test [1] (setting [7]); 49% in test [1] (setting [8]); 32.6% in test [1] (at 50.0 µM); 1% in test [2] (setting [7]); 64% in test [2] (setting [8]); 34% in test [2] (at 50.0 µM). Moreover, the growth inhibition is 6% in test [3] (setting [7]); 72% (active) in test [3] (setting [8]); 68.8% in test [3] (at 50.0 µM); 1% in test [4] (setting [7]); 38% in test [4] (setting [8]); 21.9% in test [4] (at 50.0 µM). Further, the growth inhibition is 1% in test [5] (setting [7]); 40% in test [5] (setting [8]); 8.25% in test [5] (at 50.0 µM); 1% in test [6] (setting [7]); 86% (active) in test [6] (setting [8]); 73.4% (active) in test [6] (at 50.0 µM).
